# Screening data from PubChem BioAssay.
# Pf growth 96h = inhibits malaria parasite growth, 96 h. Potency, µM (highest dose often 28.7 µM), for inactives: at the top dose activity change, negative = inhibition, most hits filed as inhibitors. P. falciparum luciferase reporter growth, 96 h. AID 504834. actives 6.9% (n = 320,000); further: potency means the concentration at half of the fitted maximal effect; on the % scale 0 is the no-effect control and ±100 the full control effect
#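 Two-generation exposure (96 h) targets delayed-death phenotype. Reporter parasites carrying integrated firefly luciferase, in red cells at 2% hematocrit and 0.05% parasitemia final, kept at 37 C, 5% CO2; luminescence loss indicates inhibition.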
# SARS PLpro yeast = inhibitors of SARS-CoV papain-like protease in yeast; S. cerevisiae expressing SARS-CoV PLpro, growth rescue; Potency, µM (top dose mostly 32.9 µM), without a hit: top-dose activity, positive = growth rescue, usual class: activators; actives 0.19% (n = 330,000); calls by dose curve; further: potency means the concentration at half of the fitted maximal effect; 0% is about no effect; nearly all actives have a fitted effect of over 55% in size
# Shiga toxin inh = inhibitors of Shiga toxin in Vero cells; Vero cells, Shiga toxin protein synthesis inhibition reporter; inhibition, % at 38.7 µM; actives 9.2% (n = 290,000); AID 2315; in the data active means inhibition mostly above about 28%, no sharp cut-off; inactive means mostly below about 43%; further: 0% is about no effect
# Pf growth 48h = P. falciparum growth inhibition at 48 hours (one generation); P. falciparum luciferase growth in erythrocytes, 48 h; Potency, µM (highest dose often 28.7 µM), for inactives: at the top dose activity change, negative = inhibition, most hits filed as inhibitors; AID 504832; actives 5.9% (n = 310,000); further: potency means the concentration at half of the fitted maximal effect; on the % scale 0 is the no-effect control and ±100 the full control effect
#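 Luciferase-expressing parasites in RBCs, 2% Hct / 0.1% parasitemia final; RPMI 1640 + 0.5% Albumax; 37 C, 5% CO2, one generation; luminescence read-out, lower signal = inhibition.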
# AMA1-RON2 inh = inhibitors of Plasmodium falciparum AMA1-RON2 interaction. actives 0.2% (n = 360,000). AlphaScreen AMA1-biotinylated RON2 peptide binding. AID 720542. Potency, µM (top dose mostly 58.2 µM), inactives show top-dose activity change, negative = inhibition, most hits filed as inhibitors;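 further: potency means the concentration at half of the fitted maximal effect; 0% = vehicle wells and -100% = peptide control; nearly all actives have a fitted effect of over 45% in size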
#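 AMA1 (3D7) with his tag at 25 nM final met compounds first, then biotinylated RON2 peptide at 25 nM; detection used donor plus acceptor beads, 10 µg/mL apiece, read by AlphaScreen after 30 min at room temperature.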
# CHX counter = affects cycloheximide protein synthesis inhibition readout, counter-screen; cell reporter, cycloheximide protein synthesis inhibition counterscreen; max response, %; actives 12% (n = 300,000); AID 2314; in the data active means max response mostly above about 13%, no sharp cut-off; inactive means mostly below about 14%; further: read at 38.3 µM for the half of the compounds with a filed dose; 0% is about no effect
# Active calls of the source: *; i = inactive; ? = inconclusive; . = no result shown; [ ] = another dose, or the depositor's remark. Hits are enriched below; roughly 19% of the tested compounds scored in any of these assays. Unless noted, the call rests on the fitted dose curve; in most records, active means well fitted curve in the direction sought with a large enough effect; inconclusive means small, poorly fitted or top-dose-only effect, or another doubt; inactive means no such curve, though single readings can be large; an effect the other way counts as inactive or inconclusive.
SMILES,Pf growth 96h,SARS PLpro yeast,Shiga toxin inh,Pf growth 48h,AMA1-RON2 inh,CHX counter
Cc1cc(=O)oc2cc(OCC(O)CN3CCN(c4ccc(F)cc4)CC3)ccc12 (centres undefined),.,0%,-8,12%,-5%,-1
CCOC(=O)CSc1nnc(NC(=O)c2ccc3c(c2)OCO3)s1,33%,-5%,26,45%,-2%,-3
O=C(N/N=C/c1cc(Br)ccc1O)c1ccccc1Cl,9.3µM*,.,10,?,60%,-1
Cc1[nH]n(-c2ncc(-c3ccccc3)s2)c(=O)c1C(c1ccc(Cl)cc1)C(C#N)C#N (centres undefined),?,-18%,-12,-1%,8%,11*
CN(C(=O)c1ccc(NC(=O)Cc2cccc(NC(=O)C3CCN(C(=O)C4CCCC4)CC3)c2)cc1)C1CC1,.,.,.,.,-18%,.
COc1ccc(NN=Nc2nc3c([nH]2)c(=O)n(C)c(=O)n3C)cc1,67%,1%,84*,42%,15%,40*
O=C(COC(=O)c1ccccc1F)NC1CC1,-13%,-8%,.,-14%,17%,.
O=C(COc1ccc(S(=O)(=O)N2CCc3ccccc32)cc1Cl)NCc1ccccn1,.,1%,-11,?,32%,-3
CC1CCN(CC(=O)N2c3ccccc3CC2C)CC1 (centres undefined),0.59µM*,0%,-10,11%,14%,-5
COc1cc(CNc2nc3ccccc3s2)cc(OC)c1OC,27%,0%,-7,-3%,-5%,12
Cc1noc(C)c1-c1ccc(C(=O)Nc2cccc(NS(C)(=O)=O)c2)c2occc12,.,.,.,.,-11%,.
COc1ccc(OC)c(NC(=O)CSc2ccc3nnc(-c4ccccn4)n3n2)c1,?,-4%,-2,?,29%,-2
Cc1ccc(NC(=O)Nc2ccc3c(c2)OCO3)nc1,10%,0%,80*,46%,0%,21*
CCOc1ccccc1NC(=O)C1CCN(S(=O)(=O)c2ccc(OC)c(OC)c2)CC1,6.6µM*,2%,-1,-39%,1%,9
O=C(Cn1ncc2c1-c1ccccc1OC2)N1CCN(Cc2ccc3c(c2)OCO3)CC1,4.7µM*,-1%,-11,.,-5%,-6
Cc1cc(C)n(-c2cc(N3CCN(S(=O)(=O)c4ccc(Cl)cc4)CC3)ccc2[N+](=O)[O-])n1,8%,10%,-12,7.4µM*,12%,2
CN(C)C(=O)c1ccc(NC(=O)c2cccc(S(=O)(=O)N3CCCc4ccccc43)c2)cc1,9.3µM*,1%,.,5.2µM*,-1%,.
COc1cc(-c2nn3c(-c4ccco4)nnc3s2)cc(OC)c1OC,?,-1%,33,28%,.,-2
Cc1cccc(C)c1NC(=O)CNC(=O)c1ccccc1,1%,1%,-7,-17%,19%,-4
Nc1cc(Cl)ccc1N1CCCC1,?,-2%,-5,2.1µM*,0%,-6
O=C(NCCC1=CCCCC1)C1CCCN(S(=O)(=O)c2cnc[nH]2)C1 (centres undefined),12µM*,0%,-10,.,0%,-7
C=CCN(C(=O)c1ccc2snnc2c1)c1ccccc1,25%,2%,6,-5%,-9%,-8
C/C(=N\Nc1ccccn1)c1ccc(Br)s1,.,.,.,.,-12%,.
CCC(C)n1c(/C=C/c2ccccc2)nc2ccccc21 (centres undefined),?,-17%,13,?,59%,25*
CCN1C(=O)S/C(=C/c2c(OCc3ccc(C(=O)O)cc3)ccc3ccccc23)C1=O,6.6µM*,-74%,7,?,?,-4
SMILES,Pf growth 96h,SARS PLpro yeast,Shiga toxin inh,Pf growth 48h,AMA1-RON2 inh,CHX counter
Cc1ccc2ncccc2c1,54%,-8%,.,110%,8%,.
C(=N\Nc1ccccc1)/c1ccc(N2CCOCC2)cc1,106%,-9%,69*,-26%,-9%,48*
Cc1ccc(-c2csc(N3C(=N)SCC3=O)n2)cc1,140%,3%,42*,232%,2%,36*
CCc1cccc(CC)c1NC(=S)NCc1nc2ccccc2[nH]1,-5%,-2%,-4,-8%,17%,2
O=C1CSC(c2cccnc2)N1Cc1ccc(Cl)cc1Cl (centres undefined),9.3µM*,-2%,20,?,-3%,-2
CN(C)c1cc2c3ccccc3n(C)c2cc1N,.,.,.,.,3.5µM*,.
Cc1cc(=O)oc2cc(OCC(=O)Nc3nccs3)ccc12,384%,-1%,74*,108%,6%,35*
Cc1nc2ccccn2c1C(=O)CSc1ccccc1,?,-3%,38*,34%,-22%,31*
CCn1cnc2cc(NC(=O)c3ccco3)ccc21,267%,?,20,294%,-18%,30*
O=C(CCc1ccc(S(=O)(=O)N2CCOCC2)cc1)OCc1nc2ccccc2s1,?,-9%,109*,59%,-17%,73*
O=S(=O)(Nc1ccccc1N1CCOCC1)c1ccc(Cl)cc1,3%,7%,.,?,4%,.
COc1ccc(-n2c(SCC(=O)NCC3CCCO3)nc3c(c2=O)SC(C)C3)cc1 (centres undefined),?,0%,8,12µM*,-13%,4
COC(=O)c1ccc(/C=N/NC(=O)C(=O)NCC2CCCO2)cc1 (centres undefined),70%,1%,-3,44%,-5%,-1
COC(=O)Oc1nsnc1N1CCOCC1,?,5%,-2,20%,-5%,-2
COc1cccc(OCc2cc(C(=O)N(C)Cc3nc4ccccc4[nH]3)no2)c1,37%,-3%,125*,-8%,-3%,38*
CCS(=O)(=O)N1Cc2ccccc2CC1C(=O)Nc1nccs1 (centres undefined),130%,-3%,25*,111%,29%,30*
CCN(CC)CCOCCOC(=O)C(CC)(CC)c1ccccc1 (tested in a mixture with another compound),6.7µM*,.,.,19µM*,.,.
O=C(CSc1nc2ccccc2s1)N/N=C/c1ccccc1C(=O)O,325%,0%,91*,312%,87%,52*
C(=N\Nc1ccccn1)/c1c[nH]c2ccccc12,1%,-1%,89*,95%,40%,30*
